Laboratory results reported in PubChem BioAssay.
Active and inactive are the calls of the source.

Assays:
[1] = optical density shifts of acrAB sulA E. coli – strain DRC41, OD650, 48 h, E. coli filamentation inducer project, primary screen (AID 1152); conditions: higher = more signal, called active from +8 up or from −8 down;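 also: E. coli MC1000 strain DRC41 lacking acrAB efflux pump and sulA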
[2] = probe aLefty1 binding on compound microarray – biochemical, small-molecule microarray, 635/667 nm fluorescence, primary screen (AID 1153); conditions: higher = more signal;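 also: score merges spot fluorescence with signal-to-noise ratio from the scanned slide images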
[3] = plasmodial surface anion channel blockers, osmotic lysis – cell-based, P. falciparum Indochina, OD700, 1 h, primary screen (AID 1154); conditions: P. falciparum Indochina infected RBC osmotic lysis, higher = more signal, called active from +8 up or from −8 down
[4] = plasmodial surface anion channel blockers, osmotic lysis – cell-based, P. falciparum Indochina, OD700, 2 h, primary screen (AID 1155);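 also: lysis reports solute entry through the parasite surface anion channel PSAC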; conditions: P. falciparum Indochina infected erythrocytes, higher = more signal, called active from +8 up or from −8 down
[5] = changes in parasitized red cell lysis, either direction – P. falciparum Indochina, OD700, 3 h, PSAC antagonist project, primary screen (AID 1156); conditions: P. falciparum-infected erythrocytes, osmotic lysis, higher = more signal, called active from +8 up or from −8 down
[6] = plasmodial surface anion channel blockers, osmotic lysis – cell-based, P. falciparum Indochina, OD700, 18 h, primary screen (AID 1157); conditions: P. falciparum Indochina infected erythrocytes, osmotic lysis OD700, 18 h; higher = more signal, called active from +8 up or from −8 down
[7] = S6 kinase pathway phospho-S6 level changes – cell-based, A549, cytoblot, luminescence, serum-stimulated, primary screen (AID 1158); conditions: 5 h, higher = more signal;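 also: serum-stimulated A549 lung adenocarcinoma cells; signal is phosphorylated S6 detected by cytoblot immunostaining with HRP secondary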
[8] = molecular target: NADPH oxidase 2 (Homo sapiens) (UniProt P04839); test: compounds shifting NOX2 Amplex Red fluorescence – cell-based, HEK293-NOX2, PMA-stimulated, NOX inhibitor project, primary screen (AID 1159); conditions: 45 min, higher = more signal, called active from +8 up or from −8 down; also: test concentration not given here
Sequence of NADPH oxidase 2 (Homo sapiens) (P04839 whole entry, looked up): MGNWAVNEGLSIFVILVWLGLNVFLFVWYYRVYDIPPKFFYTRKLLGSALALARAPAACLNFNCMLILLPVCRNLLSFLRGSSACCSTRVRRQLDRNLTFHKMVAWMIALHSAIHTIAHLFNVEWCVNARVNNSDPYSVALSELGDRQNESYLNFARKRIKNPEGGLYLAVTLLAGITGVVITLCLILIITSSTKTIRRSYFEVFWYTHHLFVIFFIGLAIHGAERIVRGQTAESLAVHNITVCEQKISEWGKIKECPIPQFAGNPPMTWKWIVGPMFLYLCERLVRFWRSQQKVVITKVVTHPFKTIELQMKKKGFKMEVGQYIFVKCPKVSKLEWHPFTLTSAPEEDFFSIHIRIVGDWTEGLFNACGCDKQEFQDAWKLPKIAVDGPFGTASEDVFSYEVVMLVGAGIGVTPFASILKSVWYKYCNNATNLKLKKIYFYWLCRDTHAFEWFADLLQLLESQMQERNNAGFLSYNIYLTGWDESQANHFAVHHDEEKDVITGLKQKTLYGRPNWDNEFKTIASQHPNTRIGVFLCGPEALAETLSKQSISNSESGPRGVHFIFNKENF

[9] = molecular target: NADPH oxidase 4 (Homo sapiens) (UniProt Q9NPH5); test: compounds shifting NOX4 Amplex Red fluorescence – cell-based, HEK293-NOX4, tetracycline-induced, NOX inhibitor project, primary screen (AID 1160); conditions: HEK293-NOX4, Amplex Red H2O2 fluorescence, 45 min; higher = more signal, called active from +8 up or from −8 down
Sequence of NADPH oxidase 4 (Homo sapiens) (Q9NPH5 whole entry, looked up): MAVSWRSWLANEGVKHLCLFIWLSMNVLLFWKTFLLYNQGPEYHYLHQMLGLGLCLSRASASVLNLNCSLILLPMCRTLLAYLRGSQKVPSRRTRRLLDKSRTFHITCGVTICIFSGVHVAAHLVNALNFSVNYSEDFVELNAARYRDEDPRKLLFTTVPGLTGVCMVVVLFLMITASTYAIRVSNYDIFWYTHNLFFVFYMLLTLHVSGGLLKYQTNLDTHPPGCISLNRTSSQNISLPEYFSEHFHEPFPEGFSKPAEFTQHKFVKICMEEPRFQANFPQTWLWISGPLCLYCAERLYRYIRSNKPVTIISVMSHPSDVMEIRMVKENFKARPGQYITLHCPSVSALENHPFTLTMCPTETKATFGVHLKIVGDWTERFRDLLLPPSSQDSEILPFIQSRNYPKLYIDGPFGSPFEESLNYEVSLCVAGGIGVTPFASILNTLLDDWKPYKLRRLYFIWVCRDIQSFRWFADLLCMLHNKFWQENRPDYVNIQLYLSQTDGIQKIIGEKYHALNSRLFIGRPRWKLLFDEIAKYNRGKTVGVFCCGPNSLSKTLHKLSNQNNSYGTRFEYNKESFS

[10] = molecular target: NADPH oxidase 5 (Homo sapiens) (UniProt Q96PH1); test: compounds shifting NOX5 Amplex Red fluorescence – cell-based, HEK293-NOX5, NOX inhibitor project, primary screen (AID 1161); conditions: HEK293-NOX5, ionomycin, 45 min, higher = more signal
Sequence of NADPH oxidase 5 (Homo sapiens) (Q96PH1 whole entry, looked up): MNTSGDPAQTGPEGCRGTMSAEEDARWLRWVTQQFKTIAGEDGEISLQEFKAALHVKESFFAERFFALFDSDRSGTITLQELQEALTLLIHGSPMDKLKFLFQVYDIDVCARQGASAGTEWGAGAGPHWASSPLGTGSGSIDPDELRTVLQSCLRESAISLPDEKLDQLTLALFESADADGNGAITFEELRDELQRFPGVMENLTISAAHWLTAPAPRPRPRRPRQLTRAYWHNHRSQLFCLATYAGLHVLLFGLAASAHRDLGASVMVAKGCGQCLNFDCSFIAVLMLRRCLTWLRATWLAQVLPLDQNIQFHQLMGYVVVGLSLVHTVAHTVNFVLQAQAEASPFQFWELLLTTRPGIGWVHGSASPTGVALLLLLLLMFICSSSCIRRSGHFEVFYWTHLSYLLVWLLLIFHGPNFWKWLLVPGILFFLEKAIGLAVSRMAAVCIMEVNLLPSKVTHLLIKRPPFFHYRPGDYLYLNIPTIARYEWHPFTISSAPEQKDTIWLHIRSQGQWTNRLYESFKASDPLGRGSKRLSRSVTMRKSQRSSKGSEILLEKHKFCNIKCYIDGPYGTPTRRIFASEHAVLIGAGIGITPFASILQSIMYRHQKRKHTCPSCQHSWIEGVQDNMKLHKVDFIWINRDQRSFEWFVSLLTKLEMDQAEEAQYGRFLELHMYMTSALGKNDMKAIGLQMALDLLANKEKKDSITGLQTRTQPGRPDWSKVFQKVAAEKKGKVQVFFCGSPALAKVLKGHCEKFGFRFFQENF

[11] = compound effects on lung adenocarcinoma cell viability – A549, calcein-AM fluorescence, 48 h, basal, profiling panel (AID 1162); conditions: higher = more signal; also: test concentration not given here
[12] = compound effects on differentiated 3T3-L1 adipocyte viability – cell-based, 3T3-L1 adipocytes, calcein-AM fluorescence, 48 h, basal, profiling panel (AID 1163); conditions: 3T3-L1 adipocytes viability, higher = more signal; also: test concentration not given here
[13] = compound effects on hepatocellular carcinoma cell viability – HepG2, calcein-AM fluorescence, 48 h, basal, profiling panel (AID 1164); conditions: higher = more signal; also: test concentration not given here
[14] = compound effects on multiple myeloma cell viability – MM1S, calcein-AM fluorescence, 48 h, basal, profiling panel (AID 1165); conditions: higher = more signal; also: test concentration not given here
[15] = calcein-AM signal in unstimulated myeloma cells – cell-based, calcein-AM fluorescence, 48 h, PK04 Diversity Set, profiling panel (AID 1166); conditions: RPMI8226 myeloma viability, higher = more signal;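 also: cells grown under basal conditions without added stimulus; test concentration not given here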
[16] = JC-1 mitochondrial signal, unstimulated HepG2 cells – cell-based, JC-1 fluorescence, 24 h, 100 nL compound, profiling panel (AID 1167); conditions: HepG2 mitochondrial potential, higher = more signal; also: test concentration not given here
[17] = JC-1 mitochondrial signal, unstimulated adipocytes – cell-based, JC-1 fluorescence, 3T3-L1 adipocytes, 24 h, 100 nL compound, profiling panel (AID 1168); conditions: JC-1 mitochondrial fluorescence, higher = more signal, called active from +8 up or from −8 down; also: test concentration not given here
[18] = JC-1 mitochondrial signal, unstimulated myeloma cells – cell-based, JC-1 fluorescence, RPMI8226, 24 h, 100 nL compound, profiling panel (AID 1169); conditions: JC-1 mitochondrial potential fluorescence, higher = more signal; also: test concentration not given here
[19] = JC-1 mitochondrial signal, unstimulated MM1S myeloma – cell-based, JC-1 fluorescence, 24 h, 100 nL compound, profiling panel (AID 1170); conditions: MM1S mitochondrial potential, higher = more signal; also: test concentration not given here
[20] = resazurin metabolic signal in A549 cells – cell-based, resazurin fluorescence, 24 h, PK04 Diversity Set, profiling panel (AID 1171); conditions: A549 viability, higher = more signal, called active from +8 up or from −8 down; also: test concentration not given here

| Structure (SMILES) | z-score [1] | composite z-score [2] | z-score [3] | z-score [4] | z-score [5] | z-score [6] | z-score [7] | z-score [8] | z-score [9] | z-score [10] | z-score [11] | z-score [12] | z-score [13] | z-score [14] | z-score [15] | z-score [16] | z-score [17] | z-score [18] | z-score [19] | z-score [20] |
| --- | --- | --- | --- | --- | --- | --- | --- | --- | --- | --- | --- | --- | --- | --- | --- | --- | --- | --- | --- | --- |
| CC(C)CCC[C@@H](C)[C@H]1CC[C@@]2(C)C3=C(CC[C@]12C)[C@@]1(C)CC[C@H](OC(=O)c2ccc(N)cc2)C(C)(C)C1CC3 (stereo not given in full) | 3.27 (inactive) | -0.278 | -1.05 (inactive) | -1.26 (inactive) | -0.492 (inactive) | -2.86 (inactive) | 1.93 | -0.759 (inactive) | 0.253 (inactive) | 0.807 | 1.22 | 0.187 | 1.06 | -0.169 | 0.814 | 0.703 | 0.335 (inactive) | -0.064 | -0.0494 | -0.16 (inactive) |
| CCCc1cc2c(n1Cc1ccc(OC)cc1)C(C)C1CN(C(=O)c3ccccc3)C(C)(C(=O)OC)C21 (stereo not given) | -2.02 (inactive) | 1.1 | 3.99 (inactive) | 0.713 (inactive) | 1.27 (inactive) | 0.25 (inactive) | -0.57 | -1.55 (inactive) | -3.23 (inactive) | -3.28 | -0.923 | 0.431 | -0.815 | -2.74 | -4.66 | 2.08 | -1.82 (inactive) | -0.157 | -1.61 | -0.535 (inactive) |
| CCCCC(=C=CC[C@H](O)c1ccccc1OCCO)C[C@H](O)c1ccccn1 | 1.47 (inactive) | -0.0536 | 4.7 (inactive) | 1.16 (inactive) | 2.3 (inactive) | 0.576 (inactive) | 0.822 | -0.778 (inactive) | -0.193 (inactive) | -1.37 | 0.747 | -0.547 | 1.04 | 0.7 | -0.327 | 0.21 | 0.589 (inactive) | -0.45 | -1.14 | 0.412 (inactive) |
| COC(=O)[C@@]1(Cc2ccccc2)[C@H]2c3cc(C(=O)N(C)C)n(Cc4ccc(O)c(OC)c4)c3C[C@H]2CN1C(=O)c1ccccc1 | -0.404 (inactive) | 0.774 | 2.41 (inactive) | -0.214 (inactive) | 0.158 (inactive) | -1.32 (inactive) | 1.67 | -4.69 (inactive) | -6.03 (inactive) | -6.08 | -0.927 | 1.68 | 0.0419 | -0.494 | -1.26 | 2.19 | -0.485 (inactive) | -0.671 | -1.47 | 0.349 (inactive) |
| COC(=O)C(CC#Cc1ccc2c(c1)[C@]1(C(=O)N2)[C@H](C(=O)N2CCc3cc(OC)c(OC)cc3C2)[C@H]2C(=O)O[C@H](c3ccccc3)[C@H](c3ccccc3)N2[C@@H]1c1ccc(OCCO)cc1)C(=O)OC | 0.408 (inactive) | 0.546 | 6.17 (inactive) | 2.37 (inactive) | 1.15 (inactive) | 1.28 (inactive) | 0.237 | 1.26 (inactive) | 0.487 (inactive) | 1.32 | 0.968 | -0.204 | 1.63 | 0.783 | 0.678 | -2.03 | 0.375 (inactive) | -0.678 | -1.49 | 0.21 (inactive) |
| COc1cccc(C)c1NC(=O)O[C@H]1[C@H](OC(=O)Nc2ccccc2)[C@H](OC(=O)Nc2ccccc2)[C@@H](OC)O[C@@H]1CO | -1.05 (inactive) | 0.211 | 7.38 (inactive) | 1.34 (inactive) | -0.446 (inactive) | 0.89 (inactive) | -0.26 | 0.0936 (inactive) | -0.91 (inactive) | -0.89 | -1.09 | 0.93 | -1.1 | -2.53 | -2.81 | 0.321 | 0.306 (inactive) | -1.1 | 0.268 | -2.57 (inactive) |
| O=C1CSC(c2cccc([N+](=O)[O-])c2)N1c1ccccc1 (stereo not given) | 0.0188 (inactive) | 0.0163 | 0.0361 (inactive) | 0.111 (inactive) | 0.708 (inactive) | -0.139 (inactive) | -0.0619 | -0.276 (inactive) | -0.0621 (inactive) | 0.509 | -0.295 | -0.23 | 1.71 | 1.31 | -0.566 | 1.04 | 1.05 (inactive) | 0.0369 | -0.779 | -0.292 (inactive) |
| CCCCCCCCCCC(O)C1C=CC2C(=O)NC(=O)C2N1Nc1ccccn1 (stereo not given) | -8.86 (active) | 0.0312 | 19.9 (active) | 6.41 (inactive) | -0.0795 (inactive) | 2.71 (inactive) | -1.18 | -2.33 (inactive) | -5.71 (inactive) | -0.309 | -3.22 | -0.964 | -4.08 | -3.81 | -4.13 | -3.82 | -0.46 (inactive) | -0.944 | -0.657 | -1.5 (inactive) |
| C=C(C(=O)CC[C@H](OC(=O)c1cccnc1)c1ccc(OCCO)cc1)C(C)C | -0.903 (inactive) | 0.282 | 23.1 (active) | 5.33 (inactive) | 1.01 (inactive) | 1.24 (inactive) | 0.136 | -0.427 (inactive) | 0.525 (inactive) | -1.85 | -0.328 | 0.165 | -0.823 | -3.3 | -1.75 | 0.149 | -0.00639 (inactive) | -0.634 | -1.45 | -0.569 (inactive) |
